Hits are enriched below; roughly 2.7% of the tested compounds scored in any of these assays.
GLP-1R inv ag: qHTS of GLP-1 Receptor Inverse Agonists (Inhibition Mode); AID 624417, 2012; Potency, µM (doses to about 38.3 µM), usual class: inhibitors; Glucagon-like peptide 1 receptor (Homo sapiens), P43220; HEK293 GLP-1R CRE-luciferase, luminescence, 24 h; GLP-1R form is constitutively active; 410,000 compounds, 1.6% hits; further: nearly all actives have a fitted effect of over 55% in size
Target sequence (P43220 whole entry, looked up): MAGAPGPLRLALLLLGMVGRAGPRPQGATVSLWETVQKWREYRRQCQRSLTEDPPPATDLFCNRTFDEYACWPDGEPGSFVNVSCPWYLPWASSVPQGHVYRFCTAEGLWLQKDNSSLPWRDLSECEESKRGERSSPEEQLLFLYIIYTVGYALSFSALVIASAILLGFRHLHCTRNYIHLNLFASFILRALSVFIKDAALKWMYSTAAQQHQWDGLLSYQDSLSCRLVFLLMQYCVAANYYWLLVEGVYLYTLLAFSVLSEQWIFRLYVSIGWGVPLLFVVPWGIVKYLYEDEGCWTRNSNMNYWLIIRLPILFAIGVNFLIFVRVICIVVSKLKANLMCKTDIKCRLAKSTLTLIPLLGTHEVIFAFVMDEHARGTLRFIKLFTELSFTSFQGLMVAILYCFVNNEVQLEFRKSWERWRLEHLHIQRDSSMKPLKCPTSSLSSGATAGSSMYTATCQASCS
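Using stably transfected HEK293 (constitutively active GLP-1R, cAMP-luciferase reporter), compounds were incubated 24 hr and luciferase measured by luminescence.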
Integrin act MD: qHTS for Activators of Integrin-Mediated Alleviation for Muscular Dystrophy; alpha7betagal myoblasts, beta-gal FDG fluorescence, 48 h; Potency, µM (top dose mostly 38.3 µM), hits mostly activators; 350,000 compounds, 0.064% hits; AID 624291, 2012; further: nearly all actives have a fitted effect of over 60% in size
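Alpha7betagal+/- myoblasts (passage 13) were plated 16-24 hr, then exposed to compounds (1:260 dilution of DMSO stock) for 48 hours at 37C. After MPER lysis, β-galactosidase reporter activity was read as FDG fluorescence (ex 480/em 540) after 30 minutes.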
BRCA1 expr up: qHTS Assay to Identify Small Molecule Activators of BRCA1 Expression; Potency, µM (top dose mostly 46.1 µM), most hits filed as activators; 380,000 compounds, 1.1% hits; AID 624202, 2012; MCF7-BRCA1-FFLuc reporter, luminescence, 48 h; response scale: scaled: vehicle 0%, 10 µM genistein 100%; further: nearly all actives have a fitted effect of over 80% in size
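Activators of BRCA1 expression were detected as increased firefly luciferase luminescence in engineered MCF7 cells after 48 h compound incubation. Signals were scaled to genistein 10 microM as full activation.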
GLP-1R agonist: qHTS of GLP-1 Receptor Agonists | 380,000 compounds, 0.007% hits | Potency, µM (series often up to 45.6 µM), hits mostly activators | HEK293 GLP-1R CRE-luciferase, luminescence, 4-6 h; cells express a hypersensitive GLP-1R form
GLP1R cytotox: qHTS of GLP-1 Receptor Inverse Agonists: Cytotox Screen; HEK293 cAMP-luciferase reporter cells, luminescence, 24 h; 410,000 compounds, 0.13% hits; Potency, µM (highest dose often 38.3 µM), actives largely listed as inhibitors;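 further: loss of luciferase light is scored as toxicity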
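A 23 nL compound transfer followed 12 hours of cell culture at 37 deg C; exposure then lasted 24 hr. Luciferase assay detection reagent was dispensed and plates read for luminescence after a 12 min room-temperature wait.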
Of the large screens only hits and unclear results are named; the others gave an inactive call. The call rests on the fitted dose curve; in most records, active means well fitted curve in the direction sought with a large enough effect; inconclusive means small, poorly fitted or top-dose-only effect, or another doubt; inactive means no such curve, though single readings can be large; an effect the other way counts as inactive or inconclusive.

CC(=O)C1=C(NC(=O)c2ccc(F)cc2)CC2C1C2(C)C (stereo not given)	GLP-1R inv ag inconclusive
COc1ccccc1/C=C/C=N/NC(=O)c1cnccn1	none
C/C(CC(=O)Nc1ccc(Cl)c(Cl)c1)=N\NC(N)=S	GLP-1R inv ag 11µM, GLP1R cytotox inconclusive
CCOc1ccc(C(=O)NCCn2cc(SCC(=O)NCCc3ccc(OC)c(OC)c3)c3ccccc32)cc1	none (no result: Integrin act MD)
Cc1ccc(-n2ncc3c(SCc4ccccc4)ncnc32)cc1	BRCA1 expr up 4.5µM
Cc1ccc(Cl)cc1NC(=O)CSCc1cnn(-c2ccccc2)c1-n1cccc1	GLP-1R inv ag 10µM (no result: Integrin act MD, BRCA1 expr up, GLP-1R agonist)
COc1ccc(/C=c2\[nH]c(=O)/c(=C/c3ccc(OC)c(OC)c3)[nH]c2=O)cc1OC	none (no result: GLP-1R inv ag, Integrin act MD, GLP-1R agonist, GLP1R cytotox)
CCN(CC)c1ccc2cc(-c3nc4ccccc4n3C)c(=O)oc2c1	GLP-1R inv ag inconclusive
c1ccc(CSc2nc3ncccn3n2)cc1	BRCA1 expr up 2.5µM
Cn1c2ccccc2c(=O)c2ccc(C#CC3(O)CCCCC3)cc21	GLP-1R inv ag 7.9µM, BRCA1 expr up inconclusive
COc1ccccc1C(=O)Nn1cnc2ccccc2c1=O	BRCA1 expr up 10µM
CCOc1ccc(C(=O)O/N=C(\N)c2ccccn2)cc1	GLP-1R inv ag 2.5µM, GLP1R cytotox inconclusive
COCCNC(=O)CN(c1cc(C(F)(F)F)ccc1Cl)S(C)(=O)=O	none
CCC(=O)Nc1cccc(C(=O)OCC(=O)c2ccccc2Cl)c1	BRCA1 expr up 7.9µM
Cc1ccc([N+](=O)[O-])cc1N(CC(=O)NC1CCCC1)S(C)(=O)=O	Integrin act MD inconclusive
Fc1ccc(-c2cc(-c3ccccc3)c3c(n2)-c2cc(F)ccc2OC3)cc1	none (no result: Integrin act MD)
O=C(NNC(=O)c1cc(-c2ccccc2)nc2ccccc12)Nc1cccc(Cl)c1	GLP-1R inv ag 12.6µM
CCOC(=O)CSc1nc2cc(C)ccc2cc1C#N	none
O=C(CN1CCN(c2ccccc2)CC1)N1N=CCC1c1ccccc1 (stereo not given)	none
Cc1ccc(S(=O)(=O)N(C)C)cc1NC(=S)NC12CC3CC(CC(C3)C1)C2	GLP-1R inv ag inconclusive
N/C(=N\OC(=O)COc1ccccc1)c1ccncc1	BRCA1 expr up 13µM
COc1ccc(CC(=O)Nc2ccc(-c3nc4ccccc4s3)cc2Cl)cc1OC	GLP-1R inv ag inconclusive (no result: Integrin act MD, BRCA1 expr up, GLP-1R agonist)
N/C(=N\OC(=O)c1ccc(Cl)cc1)c1ccc(Cl)cc1	BRCA1 expr up 11µM
O=C(N/N=C/c1c[nH]c2ccccc12)c1cccc(O)c1	BRCA1 expr up 13µM
CN(C(=O)COc1ccc(Cl)cc1Br)C1CCCCC1	GLP-1R inv ag inconclusive
C[C@@H]1CN([C@H](C)CO)C(=O)Cc2cc(NC(=O)CCC(F)(F)F)ccc2O[C@@H]1CN(C)C(=O)Nc1ccccc1	none
CS(=O)(=O)OCCCNCCCOS(C)(=O)=O	none (no result: GLP-1R inv ag, Integrin act MD, BRCA1 expr up, GLP1R cytotox)
Cc1cc(SCC(=O)c2ccc(O)c(O)c2)n2nc(C)c(-c3ccccc3)c2n1	GLP-1R inv ag 11.2µM, GLP1R cytotox inconclusive
Cn1nc(C(=O)Nc2ccccc2Cl)cc1C(=O)Nc1ccccc1Cl	none
Cc1ccc(C(C)C)c(OCCNC(=O)c2cncc(Br)c2)c1	GLP-1R inv ag 10µM
Cc1ccc(-c2nc3cc(Cl)ccc3o2)cc1NC(=O)COc1ccc(F)cc1	none (no result: Integrin act MD, BRCA1 expr up, GLP-1R agonist)
COc1ccc(CNc2ncccc2[N+](=O)[O-])cc1	BRCA1 expr up inconclusive
NC(=O)C1CCCCc2c1[nH]c1ccc(Cl)cc21 (stereo not given)	GLP-1R inv ag 13µM
Oc1ccccc1/C=N/N1CCN(c2ccccn2)CC1	BRCA1 expr up 10µM, GLP-1R agonist inconclusive
C/C(=C1/C=Nc2ccccc21)c1ccc(N(C)C)cc1	none (no result: GLP-1R inv ag, Integrin act MD, GLP-1R agonist, GLP1R cytotox)
Cc1ccc2c(c1)sc1nc(-c3cc4ccccc4oc3=O)cn12	none (no result: Integrin act MD, BRCA1 expr up, GLP-1R agonist)
CCOC(=O)C1(Cc2ccccc2)CCN(Cc2nccn2CC)CC1	GLP-1R inv ag inconclusive, GLP1R cytotox inconclusive
O=C(/C=C/c1ccco1)Nc1nc(-c2ccccc2)cs1	BRCA1 expr up 8.9µM
CCOC(=O)c1c(NC(=O)c2ccc(S(=O)(=O)N3CCC(C)CC3)cc2)sc2c1CCN(C)C2	GLP-1R inv ag inconclusive (no result: Integrin act MD, BRCA1 expr up, GLP-1R agonist)
CCN(Cc1ccccc1)c1ccc(/C=N/N=C(N)N)cc1	GLP-1R inv ag 10µM
O=C(Nc1ccccc1)Nc1cccc2ccccc12	GLP-1R inv ag inconclusive
O=C(Nc1ccc(F)cc1F)c1ccc2ncsc2c1	BRCA1 expr up 5µM
CCN(CC)CCCn1c2c(c(SCC(=O)Nc3ccc(OC(F)(F)F)cc3)nc1=O)CCC2	GLP-1R inv ag 3.55µM
Cc1ccc(CSc2ccc(-c3ccco3)nn2)cc1	BRCA1 expr up 3.5µM
CCOC(=O)c1oc2nc3c(cc2c1N)COC(C)(C)C3	Integrin act MD inconclusive, BRCA1 expr up 7.9µM
O=C(Cc1ccc(F)cc1)Nc1nc(-c2ccc(F)c(F)c2)cs1	GLP-1R inv ag inconclusive
COc1cc2c(NC3CCN(C)CC3)nc(N3CCCN(C)CC3)nc2cc1OCC1CCNCC1	none (no result: GLP-1R inv ag, Integrin act MD, GLP-1R agonist, GLP1R cytotox)
CN(C(=O)Cn1cnc2onc(-c3ccc(F)cc3)c2c1=O)c1ccccc1Cl	none (no result: Integrin act MD)
